# According to ChEMBL document CHEMBL1157539, “Thousands of chemical starting points for antimalarial lead identification” (Nature, 2010):
# Tests used:
# Type in all cases: functional
# Plasmodium falciparum [1] = test: GSK_TCMDC: Inhibition of Plasmodium falciparum 3D7 in whole red blood cells, using parasite LDH activity as an index of growth. Test compounds present at 2uM
# Plasmodium falciparum [2] = test: GSK_TCMDC: Inhibition of Plasmodium falciparum Dd2 in whole red blood cells, using parasite LDH activity as an index of growth. Test compounds present at 2uM
# HepG2 = test: GSK_TCMDC: Percent inhibition of human HepG2 cell line. Test compounds present at 10uM.
Structure (SMILES),Inhibition (Plasmodium falciparum [1]),Inhibition (Plasmodium falciparum [2]),Inhibition (HepG2)
Nc1c2c(nc3ccc(C(=O)Nc4ccc(Br)cc4)cc13)CCCC2,100%,99%,40%
CC(C)C1C(O)=C(c2ccc3ccccc3c2)C(=O)N1Cc1ccsc1 (stereo unspecified),88%,82%,11%
Cn1cncc1-c1ccc2ncnc(Nc3ccc4c(cnn4Cc4ccccc4)c3)c2c1,100%,99%,1%
O=C(NCC1CCC1)c1cnc(Nc2cccc(Cl)c2)nc1N1CCC1,98%,75%,21%
O=C(Nc1cccc(-c2cccc(-c3nc4ccccc4[nH]3)c2)c1)c1ccncc1,99%,38%,27%
O=C(Nc1cccc([N+](=O)[O-])c1)N(Cc1ccc(Cl)c(Cl)c1)C1CCNCC1,99%,0%,17%
O=C(/C=N/O)Nc1ccccc1[N+](=O)[O-],99%,0%,0%
COc1ccc(-c2nc(NC(=O)CS(=O)(=O)c3ccc(OC)cc3)sc2C)cc1,95%,89%,6%
Cc1cc(O)nc(NC#N)n1,99%,3%,8%
O=C1c2ccccc2C(=O)N1c1ccc(S(=O)(=O)N2CCOCC2)cc1,94%,0%,0%
c1cncc(Oc2ccc(Nc3ccnc4cc(-c5cccc(CN6CCCCC6)c5)ccc34)cc2)c1,100%,100%,33%
CC(C)C[C@@H](NC(=O)OC(C)(C)C)C(=O)Nc1ccc(Cc2ccc(NC(=O)[C@@H](CC(C)C)NC(=O)OC(C)(C)C)cc2)cc1,96%,96%,8%
